Screens: PubChem, Broad Institute
Rows were chosen to be rich in hits. Some 1.8% of all compounds tested hit in one or more screens of this group.
PDI inh – inhibitors of human PDI, primary screen, biochemical, turbidity, single point, plate reader | Protein disulfide-isomerase (Homo sapiens), P07237 | PDI insulin aggregation turbidity, A650, 90 min | inhibition, % at 10 µM | 0.052% of 350,000 active | AID 588391, 2011;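 active = mean inhibition across replicates of 30% or more, whatever share of single replicates reach that level; inconclusive = mean inhibition below 30% while every single replicate reaches 30%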
Target sequence (P07237 whole entry, looked up): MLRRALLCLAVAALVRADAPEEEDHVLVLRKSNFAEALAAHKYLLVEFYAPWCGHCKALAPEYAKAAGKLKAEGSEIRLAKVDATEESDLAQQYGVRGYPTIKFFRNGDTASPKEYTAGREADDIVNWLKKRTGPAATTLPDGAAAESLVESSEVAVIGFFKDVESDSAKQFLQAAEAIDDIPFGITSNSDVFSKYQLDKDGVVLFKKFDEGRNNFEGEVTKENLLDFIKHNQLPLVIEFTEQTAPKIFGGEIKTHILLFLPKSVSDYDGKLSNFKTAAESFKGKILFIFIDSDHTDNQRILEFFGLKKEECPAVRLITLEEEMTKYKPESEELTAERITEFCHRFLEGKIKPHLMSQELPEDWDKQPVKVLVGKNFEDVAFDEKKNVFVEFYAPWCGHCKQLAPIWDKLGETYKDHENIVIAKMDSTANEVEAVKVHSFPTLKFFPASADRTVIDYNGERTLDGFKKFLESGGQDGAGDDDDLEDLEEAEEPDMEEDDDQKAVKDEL
AF4-AF9 inh – inhibitors of AF4 peptide binding to AF9, primary screen, biochemical, AlphaScreen, biotin-AF4 peptide, FLAG-AF9, single point; Protein AF-9 (Homo sapiens), P42568; inhibition, % at 10 µM; 0.47% of 350,000 active; AID 651704, 2012;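 active = every replicate reaching a set inhibition limit, whatever the replicate mean, cut at about 25% in these data; inconclusive = mean inhibition reaches that limit but some replicates miss it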;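 also: 0% = plate neutral control median and 100% = total signal loss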
ERAP1 inh – human ERAP1 aminopeptidase inhibitors, primary screen, biochemical, single point, plate reader. recombinant ERAP1, Leu-AMC fluorescence, 60 min. inhibition, % at 10.7 µM. 0.15% of 340,000 active. Endoplasmic reticulum aminopeptidase 1 (Homo sapiens), Q9NZ08;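 active = mean replicate inhibition of at least 30%, or all replicates individually reaching that 30% level; inactive = mean below 30% and not every replicate reaching it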;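 also: 0% = neutral control wells and 100% = L-leucinethiol positive control wells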
DENV2 CPE – inhibitors of DENV2 cytopathic effect, primary screen, cell-based, plate reader, single concentration | CPE inhibition, % at 9.99 µM | 1.7% of 350,000 active | DENV2-infected cells, cytopathic effect rescue; in the data active = CPE inhibition above about 20%, passing the limit was not always enough; inconclusive = no clear call, values can overlap the other calls; tested in BHK-21 cells;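 also: 0% = median of neutral control wells and 100% = median of positive control wells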
ERp5 block – inhibitors of ERp5-driven insulin aggregation, primary screen, biochemical, turbidity, absorbance 650 nm, single point; Protein disulfide-isomerase A6 (Homo sapiens), Q15084; 90 min; inhibition, % at 9.99 µM; 0.05% of 350,000 active; AID 651711, 2012;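 active = mean replicate inhibition above about 25%, with every replicate also reaching it, limit read from the data, passing the limit was not always enough; inconclusive = only one of those two criteria met; inactive = neither criterion met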
The depositor's hits bear a star; ! = repeats disagree.

COc1ccc2c3c1OC1C(=O)CC[C@@]4(O)[C@@H](C2)N(CC2CC2)CC[C@]314 (stereo partly specified) was read as PDI inh 1, ERAP1 inh 0, DENV2 CPE 11 and ERp5 block -6.
O=C(Cc1cccnc1)N1CCCCN2[C@@H](CO)[C@@H](c3ccc(C#CC4(O)CCCC4)cc3)[C@@H]2C1 was read as AF4-AF9 inh -4, ERAP1 inh 3, DENV2 CPE 40* and ERp5 block -1.
Screening O=C(Cc1cccnc1)N1CCCCN2[C@@H](CO)[C@H](c3ccc(C#CC4CC4)cc3)[C@@H]2C1 returned AF4-AF9 inh 1, ERAP1 inh 4, DENV2 CPE 15 and ERp5 block 0.
CC(C)(C)[C@]1(O)C[C@@H]2OC(=O)C[C@@]23C(=O)O[C@@H]2OC(=O)[C@@H](O)C213 (stereo partly specified) was read as PDI inh -8, AF4-AF9 inh -2, ERAP1 inh -2, DENV2 CPE inconclusive and ERp5 block 8.
`C[C@@H]1C(=O)O[C@H]2[C@H](O)[C@]34[C@@H]5OC(=O)[C@]3(OC3OC(=O)[C@H](O)C34[C@H](C(C)(C)C)[C@@H]5O)[C@@]12O` (stereo partly specified) gave PDI inh -7, AF4-AF9 inh -3, ERAP1 inh 2, DENV2 CPE 42* and ERp5 block -2.
O=C1C(Cl)=CC(=Nc2ccc(O)cc2)C=C1Cl was read as PDI inh inconclusive, AF4-AF9 inh 36*, ERAP1 inh 4, DENV2 CPE 5 and ERp5 block 2.
C[N+](C)(C)CC1CCCC(C[N+](C)(C)C)C1=O (stereo unspecified) was read as PDI inh 3, AF4-AF9 inh 3, ERAP1 inh 75*, DENV2 CPE -1 and ERp5 block 2.
For CCOc1cccc(CNCCc2c(C)[nH]c3ccc(OC(F)(F)F)cc23)c1O the results were PDI inh 13, AF4-AF9 inh 40*, ERAP1 inh 2, DENV2 CPE -1 and ERp5 block -2.
For CC=Cc1ccc2n(c1=O)C[C@H]1[C@H](CO)[C@@H](C(=O)OC)[C@@H]2N1CC1CC1 (mixture of isomers) the results were AF4-AF9 inh 0, ERAP1 inh 0, DENV2 CPE -4 and ERp5 block -8.
CCCCOC(=O)c1ccccc1N was read as ERAP1 inh 2, DENV2 CPE 6 and ERp5 block -5.
For O=C(Cc1cccnc1)N1CCCCN2[C@H](CO)[C@H](c3ccc(C#CC4CCCC4)cc3)[C@H]2C1 the results were AF4-AF9 inh 1, ERAP1 inh 0, DENV2 CPE 13 and ERp5 block 7.
Screening C[N+](C)(C)CC1CCCc2ccccc2C1=O (stereo unspecified) returned PDI inh -5, AF4-AF9 inh -1, ERAP1 inh 20, DENV2 CPE -1 and ERp5 block 9.
Screening CCCCN1C(=N)C(CC)(CC)C(=O)NC1=O returned PDI inh 4, AF4-AF9 inh 5, ERAP1 inh 1, DENV2 CPE 24* and ERp5 block 13.
C/C=C/c1ccc([C@@H]2[C@@H](CO)N3CCCCN(C(=O)Cc4ccncc4)C[C@H]23)cc1 was read as AF4-AF9 inh -12, ERAP1 inh 3, DENV2 CPE inconclusive and ERp5 block -1.
For c1ccc(CN2Cc3ccccc3-n3nncc3C2)nc1 the results were PDI inh -11, AF4-AF9 inh -1, ERAP1 inh -1, DENV2 CPE 0 and ERp5 block 0.
For N#Cc1ccc(CN2Cc3ccccc3-n3nncc3C2)cc1 the results were PDI inh -5, AF4-AF9 inh 1, ERAP1 inh 0, DENV2 CPE 109* and ERp5 block 3.
For Nc1ccccc1C(=O)OCCc1ccccc1 the results were ERAP1 inh 3, DENV2 CPE 78* and ERp5 block -6.
`COc1ccc(C=C2C(=O)NC(=S)NC2=O)cc1OC` gave PDI inh 7, AF4-AF9 inh -5, ERAP1 inh 37*, DENV2 CPE 0 and ERp5 block -2.
O=[As](O)(O)c1ccc(N=Nc2ccc(O)cc2)cc1 was read as PDI inh 9, AF4-AF9 inh 1, ERAP1 inh 6, DENV2 CPE -5 and ERp5 block 2.
`N#Cc1c(N2CCNCC2)nc(-c2ccco2)c2c1CCCC2` gave PDI inh -18, AF4-AF9 inh 4, ERAP1 inh 45*, DENV2 CPE 16 and ERp5 block 4.
Screening CCN1CCN(c2ccc(N)c(C)c2)CC1 returned PDI inh -4, AF4-AF9 inh 37*, ERAP1 inh 1, DENV2 CPE 1 and ERp5 block inconclusive.
For O=C(Cc1cccnc1)N1CCCCN2[C@@H](CO)[C@@H](c3ccc(C#CC4CCCC4)cc3)[C@@H]2C1 the results were AF4-AF9 inh 3, ERAP1 inh 1, DENV2 CPE 32* and ERp5 block -3.
`COc1ccc(-n2nnnc2C(CCc2ccccc2)N2CCC(n3c(=O)[nH]c4ccccc43)CC2)cc1` (stereo unspecified) gave AF4-AF9 inh 0, ERAP1 inh 2, DENV2 CPE 56* and ERp5 block 0.
For CC[n+]1c(-c2ccccc2)c2cc(N)ccc2c2ccc(N)cc21 the results were PDI inh 0, AF4-AF9 inh 30*, ERAP1 inh 12, DENV2 CPE 0 and ERp5 block 1.
N#Cc1cccc(-c2ccc([C@H]3[C@@H](CO)N4CCCCN(C(=O)Cc5cccnc5)C[C@H]34)cc2)c1 was read as AF4-AF9 inh -4, ERAP1 inh -1, DENV2 CPE 38* and ERp5 block -1.
Screening O=C1CC[C@@]2(O)[C@H]3Cc4ccc(O)c5c4[C@@]2(CCN3CC2CC2)C1O5 (stereo partly specified) returned ERAP1 inh -2, DENV2 CPE 28*! and ERp5 block 2.
Screening Cc1ccc2c(c1N)C(=O)c1ccccc1C2=O returned ERAP1 inh 2, DENV2 CPE 31* and ERp5 block -5.
O=C(Cc1cccnc1)N1CCCCN2[C@H](CO)[C@@H](c3ccc(C#CC4CCCC4)cc3)[C@H]2C1 was read as AF4-AF9 inh 4, ERAP1 inh -1, DENV2 CPE 40* and ERp5 block -3.
CCC(=O)N1[C@@H]2Cn3c(ccc(-c4cccc(F)c4)c3=O)[C@H]1[C@@H](C(=O)OC)[C@@H]2CO was read as AF4-AF9 inh 0, ERAP1 inh 0, DENV2 CPE inconclusive and ERp5 block 4.
COC(=O)[C@H]1[C@H](CO)[C@H]2Cn3c(cccc3=O)[C@@H]1N2C(=O)C1CCCC1 was read as AF4-AF9 inh -8, ERAP1 inh 2, DENV2 CPE -5 and ERp5 block -4.
